Values joined by “and” are separate entries in the source; they are usually repeats but may differ in a detail not shown here. Equal entries are not always repeated. Records with an inconclusive call do not appear. The source holds several records for some structures; these can differ, active in one and inactive in another. Active and inactive are the calls of the source. Unless noted, calls follow the shape of the dose curve; as a rule, active = well fitted curve in the direction sought with a large enough effect in the repeat runs; inconclusive = weak or mixed curves; inactive = no such curve, though single readings can be large; an effect the other way counts as inactive or inconclusive.
Key:
[1] = biological target: Luciferin 4-monooxygenase (Photinus pyralis) (UniProt P08659); assay: qHTS assay to identify small molecule inhibitors of firefly luciferase (AID 1224835); also: nearly all actives have a fitted effect of over 25% in size; also: potency is read from the fitted curve at half-maximal effect
How it was run: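 Biochemical qHTS: compounds run as interplate titrations against purified firefly enzyme, with D-luciferin and ATP each at its KM concentration. Light output recorded by CCD imaging.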

[2] = qHTS assay to identify small molecule agonists of the constitutive androstane receptor (CAR) signaling pathway - cell viability counter screen (AID 1224836); also: nearly all actives have a fitted effect of over 45% in size; also: potency is read from the fitted curve at half-maximal effect
How it was run: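 Fluorescence from CellTiter-Fluor indicates live cells after 23 h exposure. The human hepatoma line expresses hCAR and a CYP2B6-2.2kb reporter. Incubation medium contains 0.75 uM PK11195 (final).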

[3] = qHTS assay to identify small molecule antagonists of the constitutive androstane receptor (CAR) signaling pathway - cell viability counter screen (AID 1224837); also: series mostly up to about 92 µM; nearly all actives have a fitted effect of over 45% in size
How it was run: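 HepG2-CYP2B6-hCAR cells, 2500/well, 4 hr pre-incubation; compound titration, 15 conc.; CITCO 50 nM final; 23 hr, 37 C/5% CO2; CellTiter-Fluor, fluorescence intensity.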

[4] = biological target: Thyrotropin receptor (Homo sapiens) (UniProt P16473); assay: qHTS assay to identify small molecule agonists of the thyroid stimulating hormone receptor (TSHR) signaling pathway (AID 1224843; calls by dose curve; also: nearly all actives have a fitted effect of over 45% in size)
How it was run: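 TSHR-HEK293 cells in agonist mode, 30 min room-temperature step, then cAMP measured by competitive HTRF (cAMP-d2 with anti-cAMP cryptate) after 1 h at room temperature. Tested at 15 concentrations in triplicate.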

[5] = qHTS assay to identify small molecule agonists of the hypoxia (HIF-1) signaling pathway - cell viability counter screen (AID 1224844; calls by dose curve; also: nearly all actives have a fitted effect of over 50% in size)
How it was run: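 ME-180 HRE-bla cells, 2,000/well, 0.5% dialyzed FBS; 5 hr settle, 17 hr compound at 37C/5% CO2; CCF4-AM reporter read first, then CellTiter-Glo luminescence after 30 min RT.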

[6] = qHTS assay to identify small molecule agonists of H2AX (AID 1224845; active = well fitted activation curve with a large enough effect in the signal ratio in the repeat runs, not every such curve was filed as active; the % refers to the signal ratio)
How it was run: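 Wild-type CHO-K1 cells, plated overnight, exposed 3hr at 37C to 15 concentrations (0.76% DMSO final). Lysed, then HTRF anti-pH2AX (S139) cryptate and anti-H2AX-d2 antibodies, 24 hr room temperature; 665/620 nm emission read.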

[7] = qHTS assay to identify small molecule agonists of H2AX - cell viability counter screen (AID 1224847; calls by dose curve; also: top concentration of the series differs between compounds; nearly all actives have a fitted effect of over 30% in size)
How it was run: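 Viability of CHO-K1 (wild type) cells after 3 hr compound exposure was measured by CellTiter-Glo luminescence.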

[8] = qHTS RealTime-Glo MT Cell Viability Assay in HepG2 cells - 24 hour (AID 1224867); also: nearly all actives have a fitted effect of over 50% in size
How it was run: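 Viability was tracked continuously by NanoLuc luminescence from prosubstrate reduced by living HepG2 cells, at successive time points over 40 h of compound exposure. Cells with reagent were preincubated 5 h at 37 °C before compound addition.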

[9] = qHTS RealTime-Glo MT Cell Viability Assay in HEK293 cells - 32 hour (AID 1224868); also: nearly all actives have a fitted effect of over 50% in size; also: potency is read from the fitted curve at half-maximal effect
How it was run: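 Viability tracked continuously by luminescence as live cells reduce a prosubstrate for NanoLuc; HEK293 cells preincubated 5 h, compound-treated at 37 C, and read at 0, 8, 16, 24, 32 and 40 h.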

[10] = qHTS RealTime-Glo MT Cell Viability Assay in HepG2 cells - 40 hour (AID 1224870); also: nearly all actives have a fitted effect of over 50% in size
How it was run: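 HepG2 cells (600/well) mixed with RealTime-Glo MT reagent, settled 5 h at 37 C/5% CO2 before compound addition. Nonlytic NanoLuc luminescence from viable-cell prosubstrate reduction read repeatedly during 40 h treatment at 37 C.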

[11] = qHTS assay to identify small molecule antagonists of the estrogen related receptor (ERR) signaling pathway from Tox21 library - cell viability counter screen (AID 1224834); also: nearly all actives have a fitted effect of over 30% in size; also: potency is read from the fitted curve at half-maximal effect
How it was run: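 Fluorescence from CellTiter-Fluor gives the viability read-out, taken 30 min after reagent addition. Before that, ERR cells seeded 6 h earlier were incubated with compounds for 17.5 h at 37 C.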

[12] = qHTS assay to identify small molecule antagonists of the estrogen related receptor signaling pathway with the pleiotropic PPARgamma coactivator (PGC) from Tox21 10K library - cell viability counter screen (AID 1224840; active = well fitted cell-killing curve with a large enough effect in the repeat runs, not every such curve was filed as active; also: nearly all actives have a fitted effect of over 40% in size; also: potency is read from the fitted curve at half-maximal effect)
How it was run: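 PGC/ERR cells, 2,000/well; 6 h pre-incubation 37 C/5% CO2; cpd in DMSO via pin tool; 17.5 h 37 C; CellTiter-Fluor, 30 min; fluorescence.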

[13] = qHTS assay to identify small molecule agonists of the hypoxia (HIF-1) signaling pathway (AID 1224846; active = well fitted activation curve with a large enough effect in the signal ratio in the repeat runs, not every such curve was filed as active; the % refers to the signal ratio)
How it was run: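 Cell line: CellSensor HRE-bla ME-180; 2,000 cells/well; 0.5% dialyzed FBS; 5 h preincubation; DMSO compound pin transfer; 17 h, 37C, 5% CO2; CCF4-AM added; bla FRET signal scored for activation.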

[14] = A CellTox Green Cytotoxicity Assay to monitor cytotoxicity in HEK293 cells - 0 hour (AID 1224869); also: nearly all actives have a fitted effect of over 50% in size
How it was run: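 Nonlytic real-time cytotoxicity: HEK293 + CellTox Green reagent plated, 5 h preincubation, pintool compound addition (23 nL in DMSO), 37 C for 40 h, fluorescence measured at successive time points.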

[15] = biological target: Nuclear receptor subfamily 1 group I member 3 (Homo sapiens) (UniProt Q14994); assay: qHTS assay to identify small molecule antagonists of the constitutive androstane receptor (CAR) signaling pathway (AID 1224838);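 also: HepG2 cells stably expressing hCAR with CYP2B6 luciferase reporter stimulated by CITCO; nearly all actives have a fitted effect of over 40% in size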; also: potency is read from the fitted curve at half-maximal effect
How it was run: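 HepG2-CYP2B6-hCAR cells; 4 h pre-incubation; cpd (15 conc) + CITCO 50 nM final; 24 h, 37 C/5% CO2; ONE-Glo, luminescence.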

[16] = biological target: Nuclear receptor subfamily 1 group I member 3 (Homo sapiens) (UniProt Q14994); assay: qHTS assay to identify small molecule agonists of the constitutive androstane receptor (CAR) signaling pathway (AID 1224839); also: nearly all actives have a fitted effect of over 15% in size; also: potency is read from the fitted curve at half-maximal effect;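 as to activation: HepG2 cells stably carrying human CAR and a CYP2B6 luciferase reporter; series mostly up to about 92 µM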
How it was run: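 Stable hCAR/CYP2B6-2.2kb HepG2 line in DMEM with 10% FBS; compounds (15 concentrations) and 0.75 uM PK11195 final, 24 h at 37 C/5% CO2, then ONE-Glo luminescence after 30 min.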

[17] = qHTS assay to identify small molecule antagonists of the estrogen related receptor signaling pathway with the pleiotropic PPARgamma coactivator (PGC) from Tox21 10K library (AID 1224841; call rule not given here; also: potency is read from the fitted curve at half-maximal effect)
How it was run: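 PGC/ERR cell line, 2,000 cells/well; 6 h pre-incubation 37 C/5% CO2; compounds (DMSO) pinned in; 18 h, 37 C; One-Glo, 30 min RT; luminescence.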

[18] = qHTS assay to identify small molecule agonists of the estrogen related receptor signaling pathway with the pleiotropic PPARgamma coactivator (PGC) from Tox21 10K library (AID 1224842); also: nearly all actives have a fitted effect of over 15% in size
How it was run: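 PGC/ERR reporter cell line, 2,000 cells per well, incubated 6 h at 37 C before 23 nL compound in DMSO was added. After 18 h at 37 C, One-Glo luminescence read following 30 min at room temperature.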

[19] = qHTS assay to identify small molecule antagonists of the estrogen related receptor (ERR) signaling pathway from Tox21 library (AID 1224848); also: nearly all actives have a fitted effect of over 50% in size; also: potency is read from the fitted curve at half-maximal effect
How it was run: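 ERR reporter cell line (from NTP) seeded 2,000 cells/well, rested 6 h at 37 C/5% CO2, then pin-dosed with compounds in DMSO. After 18 h at 37 C, ONE-Glo added; luminescence read after 30 min at room temperature.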

Measured: Potency

Chain of Thyrotropin receptor (Homo sapiens) (P16473 whole entry, looked up): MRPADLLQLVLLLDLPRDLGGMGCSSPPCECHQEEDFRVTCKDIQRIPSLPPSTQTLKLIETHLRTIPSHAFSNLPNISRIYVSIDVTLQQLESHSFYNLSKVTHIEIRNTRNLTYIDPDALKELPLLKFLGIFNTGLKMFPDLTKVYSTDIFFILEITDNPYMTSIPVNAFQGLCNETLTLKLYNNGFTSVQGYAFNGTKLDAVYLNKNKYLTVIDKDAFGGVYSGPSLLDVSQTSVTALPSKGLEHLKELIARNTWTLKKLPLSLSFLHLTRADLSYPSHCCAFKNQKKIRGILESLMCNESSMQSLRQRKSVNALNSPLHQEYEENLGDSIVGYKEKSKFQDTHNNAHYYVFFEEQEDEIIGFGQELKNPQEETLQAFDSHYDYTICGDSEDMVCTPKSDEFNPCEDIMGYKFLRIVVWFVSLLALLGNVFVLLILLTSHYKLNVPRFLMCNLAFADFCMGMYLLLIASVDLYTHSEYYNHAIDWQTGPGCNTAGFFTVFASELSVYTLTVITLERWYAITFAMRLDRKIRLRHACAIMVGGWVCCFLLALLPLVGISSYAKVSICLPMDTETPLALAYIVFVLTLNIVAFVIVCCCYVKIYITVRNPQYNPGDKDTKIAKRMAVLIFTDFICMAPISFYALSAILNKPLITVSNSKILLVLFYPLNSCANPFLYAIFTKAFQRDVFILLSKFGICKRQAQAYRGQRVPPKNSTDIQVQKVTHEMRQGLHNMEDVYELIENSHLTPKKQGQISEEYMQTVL
Chain of Nuclear receptor subfamily 1 group I member 3 (Homo sapiens) (Q14994 whole entry, looked up): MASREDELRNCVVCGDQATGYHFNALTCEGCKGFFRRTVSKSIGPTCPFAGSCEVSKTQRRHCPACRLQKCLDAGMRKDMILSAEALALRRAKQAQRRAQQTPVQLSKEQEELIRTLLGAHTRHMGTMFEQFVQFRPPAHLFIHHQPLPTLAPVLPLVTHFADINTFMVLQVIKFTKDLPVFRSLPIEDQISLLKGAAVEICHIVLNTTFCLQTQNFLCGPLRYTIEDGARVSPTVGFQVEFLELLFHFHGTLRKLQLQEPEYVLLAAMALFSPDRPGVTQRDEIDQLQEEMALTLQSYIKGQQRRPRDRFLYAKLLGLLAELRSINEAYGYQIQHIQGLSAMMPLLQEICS
Chain of Luciferin 4-monooxygenase (Photinus pyralis) (P08659 whole entry, looked up): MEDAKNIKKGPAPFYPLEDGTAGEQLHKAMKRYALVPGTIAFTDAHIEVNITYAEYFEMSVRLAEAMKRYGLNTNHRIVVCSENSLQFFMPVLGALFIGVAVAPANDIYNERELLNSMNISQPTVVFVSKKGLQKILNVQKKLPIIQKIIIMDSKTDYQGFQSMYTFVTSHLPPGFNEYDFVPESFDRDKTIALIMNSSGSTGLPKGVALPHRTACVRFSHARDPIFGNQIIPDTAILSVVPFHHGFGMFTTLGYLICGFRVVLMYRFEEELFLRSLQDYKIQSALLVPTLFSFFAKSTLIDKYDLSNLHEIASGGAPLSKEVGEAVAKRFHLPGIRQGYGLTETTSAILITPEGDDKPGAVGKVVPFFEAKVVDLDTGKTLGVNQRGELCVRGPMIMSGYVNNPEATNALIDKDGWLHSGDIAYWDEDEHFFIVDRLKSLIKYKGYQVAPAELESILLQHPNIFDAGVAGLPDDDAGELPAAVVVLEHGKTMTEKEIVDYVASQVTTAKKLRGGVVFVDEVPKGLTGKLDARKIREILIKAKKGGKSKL

CCn1cc(C(=O)O)c(=O)c2ccc(C)nc21
inactive: [1] | [2] | [3] | [4] | [5] | [6] | [7] | [8] | [9] | [10]

C[C@]12CC[C@@H]3c4ccc(O)cc4CC[C@H]3[C@@H]1CCC2=O
not listed: [1] | [4] | [9] | [15] | [16] | [17] | [18] | [19]
inactive: all other assays above

CC1=NN(c2ccccc2)C(=O)C1
not listed: [2] | [13] | [14] | [15] | [16] | [17] | [18] | [19]
inactive: all other assays above

CC(=O)Oc1ccccc1C(=O)O
not listed: [2] | [13] | [15] | [16] | [17] | [18] | [19]
inactive: all other assays above

Cc1c(N(C)C)c(=O)n(-c2ccccc2)n1C
not listed: [2] | [3] | [13] | [14] | [17] | [18] | [19]
inactive: all other assays above

CCc1cc(C(N)=S)ccn1
inactive: [11] | [12] | [4] | [5] | [6] | [7] | [8] | [9] | [10]

CC(=O)c1ccc(S(=O)(=O)NC(=O)NC2CCCCC2)cc1
inactive: [11] | [1] | [12] | [4] | [5] | [6] | [7] | [8] | [9] | [10]

CC(C)Cc1ccc(C(C)C(=O)O)cc1 (stereo unspecified)
not listed: [1] | [13] | [14]
inactive: all other assays above

CO[C@H]1C=CO[C@@]2(C)Oc3c(C)c(O)c4c(O)c(c(/C=N/N5CCN(C)CC5)c(O)c4c3C2=O)NC(=O)/C(C)=C\C=C[C@H](C)[C@H](O)[C@@H](C)[C@@H](O)[C@@H](C)[C@H](OC(C)=O)[C@@H]1C
54.8 µM (active) and inactive: [15]
active: [11] 27.4 µM and 31 µM and 23.7 µM | [2] 27.4 µM | [12] 27.4 µM | [17] 48.8 µM and 23.7 µM | [19] 48.8 µM and 23.7 µM | [9] 19.6 µM and 9.88 µM
not listed: [1] | [3] | [6] | [13]
inactive: all other assays above

Nc1ccc(N=Nc2ccccc2)c(N)n1
inactive: [15] | [4] | [5] | [7] | [8] | [10]
active: [11] 48.8 µM and 48.6 µM and 21.1 µM | [1] 8.99 µM and 7.96 µM and 7.76 µM | [16] 24.5 µM and 9.69 µM and 5.96 µM | [12] 38.6 µM | [9] 43.9 µM and 24.5 µM

N[C@@H](Cc1c[nH]c2ccccc12)C(=O)O
not listed: [2] | [3] | [14] | [15] | [16] | [17] | [18] | [19]
inactive: all other assays above

O=C1OC(c2ccc(O)cc2)(c2ccc(O)cc2)c2ccccc21
active: [16] 60.7 µM and 8.63 µM and 4.73 µM
not listed: [2] | [3] | [13] | [17] | [18] | [19]
inactive: all other assays above

NC(N)=NC(N)=NCCc1ccccc1
not listed: [2] | [3] | [14] | [15] | [16] | [17] | [18] | [19]
inactive: all other assays above

CN(C)Cc1cc(CN(C)C)c(O)c(CN(C)C)c1
not listed: [2] | [3] | [17] | [18] | [19]
inactive: all other assays above

— PubChem BioAssay (Tox21)
